Rows were chosen to be rich in hits. Some 5.1% of all compounds tested hit in one or more screens of this group.
Tau FP inhib: inhibitors of human tau fibril formation | P10636 | K18 P301L tau heparin fibrillization, Alexa594 FP, 6 h | Potency, µM (highest dose often 57.7 µM), hits mostly inhibitors | 280,000 compounds, 0.39% hits | AID 1468; also: nearly all actives have a fitted effect of over 55% in size
Target sequence (P10636 561-689 P618L limits assumed): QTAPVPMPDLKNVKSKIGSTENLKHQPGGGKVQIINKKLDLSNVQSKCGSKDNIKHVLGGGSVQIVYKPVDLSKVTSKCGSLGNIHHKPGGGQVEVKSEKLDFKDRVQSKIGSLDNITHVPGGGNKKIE
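Human K18 P301L fragment (15 uM unlabeled plus 0.24 uM Alexa 594-labeled) in 100 mM sodium acetate pH 7 with compound, aggregation induced by 20 uM heparin for 6 hr at 37 C. ThT (30 uM) added for 1 hr, then Alexa 594 FP read.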
NPSR antag: blocks cAMP signaling of the human neuropeptide S receptor. AID 1461. CHO-NPSR cells, cAMP TR-FRET, antagonist mode. Q6W5P4. Potency, µM (top dose mostly 38.3 µM), most hits filed as inhibitors. 220,000 compounds, 1% hits; also: nearly all actives have a fitted effect of over 50% in size
Tau ThT inhib: inhibitors of human tau fibril formation, thioflavin T binding; P10636; recombinant tau K18 P301L, heparin-induced fibrillization, ThT fluorescence; Potency, µM (doses to about 57.4 µM), most hits filed as inhibitors; 270,000 compounds, 2.1% hits; AID 1460; also: nearly all actives have a fitted effect of over 55% in size
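Tau K18 P301L fragment (15 uM unlabeled plus 0.24 uM Alexa 594-labeled) in 100 mM sodium acetate pH 7 with compound, fibrillization induced by 20 uM heparin for 6 hr at 37 C. Thioflavin T (30 uM) added, fluorescence read after 1 hr (ex 450, em 510 nm).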
Tau fluor counter: counter-screen for tau fibril formation inhibitors. tau K18 P301L Alexa594 fluorescence, heparin fibrillization. Potency, µM (doses to about 57.7 µM). 280,000 compounds, 0.93% hits; also: nearly all actives have a fitted effect of over 55% in size
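Human tau K18 P301L (15 uM unlabeled, 0.24 uM Alexa 594-labeled) in 100 mM sodium acetate pH 7 with 20 uM heparin, 6 hr at 37 C. ThT 30 uM added, 1 hr ambient; Alexa 594 FP and total fluorescence read at 555/632 nm.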
PNC assembly inh: perinucleolar compartment assembly inhibition | activity change (PNC), negative = inhibition, % at 10 µM | AID 2417 | PC3M PTB-GFP, PNC prevalence imaging, 16 h; stronger effect = lower value | 140,000 compounds, 3.1% hits;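 active = readout at or below -70, meaning at least 70% loss of cells showing the perinucleolar compartment, a nuclear body marking cancer cells; inconclusive = readout between -30 and a set limit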
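PC3M cells stably expressing PTB-GFP, 750–1000 cells/well, treated 16 h at 37 °C with compound (23 nl of library stock), in duplicate. After paraformaldehyde fixation and Hoechst stain, imaged at 20x; PNC prevalence scored by image analysis.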
KDM4E inh: inhibitors of human JMJD2E histone demethylase; Potency, µM (titrated, usually from 57.1 µM), hits mostly inhibitors; B2RXH2; 230,000 compounds, 1.6% hits; JMJD2E catalytic domain, FDH-coupled NADH fluorescence (FDH is formaldehyde dehydrogenase); also: nearly all actives have a fitted effect of over 50% in size
Target sequence (B2RXH2 1-337 limits assumed): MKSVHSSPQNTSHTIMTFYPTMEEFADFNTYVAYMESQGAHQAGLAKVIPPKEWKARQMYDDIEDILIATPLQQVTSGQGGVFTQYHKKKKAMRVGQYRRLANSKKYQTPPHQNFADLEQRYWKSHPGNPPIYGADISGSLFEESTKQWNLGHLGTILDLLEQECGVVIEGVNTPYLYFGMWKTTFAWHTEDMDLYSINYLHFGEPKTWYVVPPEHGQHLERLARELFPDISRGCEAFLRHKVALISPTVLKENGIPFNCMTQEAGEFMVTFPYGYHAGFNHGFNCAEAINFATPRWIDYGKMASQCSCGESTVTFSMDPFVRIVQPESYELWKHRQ
Hits are given with their value; [ ] = dose if it differs, or a comment. Unless noted, calls follow the shape of the dose curve; as a rule, active = well fitted curve in the direction sought with a large enough effect; inconclusive = small, poorly fitted or top-dose-only effect, or another doubt; inactive = no such curve, though single readings can be large; an effect the other way counts as inactive or inconclusive.

For Cc1cc2ccccc2n1CCNC(=O)c1ccccc1F the results were Tau FP inhib inactive, Tau ThT inhib inactive and Tau fluor counter inactive.
`CC1=NN(c2nc(-c3ccccc3)cs2)C(=O)C1N=Nc1ccccc1` (centres undefined) gave Tau FP inhib inactive, NPSR antag inactive, Tau ThT inhib 2.2µM, Tau fluor counter inconclusive and KDM4E inh inactive.
`COc1ccc(-c2[nH]c(-c3ccccc3)nc2SCC(=O)Nc2ccc3c(c2)OCO3)cc1` gave Tau FP inhib inactive, Tau ThT inhib inconclusive and Tau fluor counter 13µM[quencher].
Screening Cc1ccc(C2CC(c3cccs3)=NN2C(=O)c2ccc(Br)o2)cc1 (centres undefined) returned Tau FP inhib inactive, NPSR antag 10µM, Tau ThT inhib inactive, Tau fluor counter inactive, PNC assembly inh inactive and KDM4E inh inactive.
Screening Cc1cc(=O)oc2cc(OCC(=O)Nc3ccc(O)c(C(=O)O)c3)ccc12 returned Tau FP inhib inactive, Tau ThT inhib inconclusive and Tau fluor counter inactive.
Screening CCOc1ccc(CCNC(=O)c2nc(-c3cccc(F)c3)n3c2CCCCC3)cc1OCC returned Tau FP inhib inactive, Tau ThT inhib inactive and Tau fluor counter inactive.
COc1ccc(/C(C)=N\Nc2nc(-c3ccccc3)cc(=O)[nH]2)cc1 was read as Tau FP inhib inactive, NPSR antag inactive, Tau ThT inhib inconclusive, Tau fluor counter inactive, PNC assembly inh inactive and KDM4E inh inconclusive.
For CC1=NOC(=O)/C1=C\c1ccc(-c2ccc(Cl)cc2Cl)o1 the results were Tau FP inhib inactive, NPSR antag inconclusive, Tau ThT inhib 20µM, Tau fluor counter inconclusive, PNC assembly inh inactive and KDM4E inh inactive.
`CCCn1c(-c2ccc(F)cc2)nc2c(NCCCCN(CC)CC)nc(C)nc21` gave Tau FP inhib inactive, Tau ThT inhib inactive, Tau fluor counter inactive and KDM4E inh inconclusive.
Screening C(=N\Nc1nc2ccccc2[nH]1)/c1ccccn1 returned Tau FP inhib inactive, NPSR antag 10µM, Tau ThT inhib inconclusive, Tau fluor counter inactive and KDM4E inh inactive.
`CC(=O)OCOC(=O)CN(CC(=O)OCOC(C)=O)c1ccccc1OCCOc1ccccc1N(CC(=O)OCOC(C)=O)CC(=O)OCOC(C)=O` gave Tau FP inhib inactive, Tau ThT inhib inactive and Tau fluor counter inactive.
For Cc1ccc(CN2CCCn3nc(C(=O)NCCc4cccc(C)c4)cc3C2=O)cc1 the results were Tau FP inhib inactive, Tau ThT inhib inactive and Tau fluor counter inactive.
Screening CC1=C(C(=O)Nc2ccc(C)cc2C)C(c2ccc(C(C)C)cc2)n2nc(C(F)(F)F)nc2N1 (centres undefined) returned Tau FP inhib inactive, Tau ThT inhib inconclusive and Tau fluor counter inactive.
`COc1ccc(F)cc1S(=O)(=O)Nc1ccc2c(c1)CCCN2C(=O)c1cccs1` gave Tau FP inhib inactive, Tau ThT inhib inactive and Tau fluor counter inactive.
Oc1ccc(Br)cc1-c1nc2cnccn2c1NC1CCCCC1 was read as Tau FP inhib inconclusive, NPSR antag inactive, Tau ThT inhib inconclusive, Tau fluor counter 14µM[quencher], PNC assembly inh inactive and KDM4E inh inconclusive.
`CCN1CCN(C(=O)Nc2cccc(C(F)(F)F)c2)CC1` gave Tau FP inhib inactive, NPSR antag inactive, Tau ThT inhib inactive, Tau fluor counter inactive, PNC assembly inh -123 and KDM4E inh inactive.
CN(C(=S)Nc1ccc(SC(F)F)cc1)c1ccc(O)cc1 was read as Tau FP inhib inconclusive, NPSR antag inactive, Tau ThT inhib 2.5µM, Tau fluor counter inconclusive, PNC assembly inh inactive and KDM4E inh inconclusive.
For CN(C)c1ccc(/C=N\NC(=S)SCN2C(=O)C3CCC(C)(C2=O)C3(C)C)cc1 (centres undefined) the results were Tau FP inhib inactive, NPSR antag inactive, Tau ThT inhib 8.9µM, Tau fluor counter 13µM[quencher], PNC assembly inh inactive and KDM4E inh inconclusive.
`CC(=O)N1CCc2c(sc3c2c(=O)n(Cc2ccccc2)c(=O)n3CC(=O)Nc2ccc(C)c(F)c2)C1` gave Tau FP inhib 28µM, Tau ThT inhib inconclusive and Tau fluor counter inconclusive.
CC(CNC(=O)c1ccc(CSc2nc3ccncc3n2Cc2cccc(F)c2)cc1)c1ccccc1 (centres undefined) was read as Tau FP inhib inactive, Tau ThT inhib inactive and Tau fluor counter inactive.
C=C(C)C(O)/C=C/c1ccc(C(F)(F)F)cc1 (centres undefined) was read as Tau FP inhib inactive, Tau ThT inhib inactive, Tau fluor counter inactive and KDM4E inh inactive.
CSc1cccc(NC(=O)CSc2nc3ccccc3o2)c1 was read as Tau FP inhib inconclusive, NPSR antag inactive, Tau ThT inhib inactive, Tau fluor counter inconclusive, PNC assembly inh -98 and KDM4E inh inactive.
Screening O=[N+]([O-])c1cc(C(F)(F)F)ccc1NCCc1c[nH]c2ccccc12 returned Tau FP inhib inactive, NPSR antag inconclusive, Tau ThT inhib 12.6µM, Tau fluor counter 10µM[quencher], PNC assembly inh inconclusive and KDM4E inh inactive.
CCOc1ccc(NC(=O)Nc2cccc(C(=O)O)c2)cc1 was read as Tau FP inhib inactive, NPSR antag inactive, Tau ThT inhib inactive, Tau fluor counter inactive and KDM4E inh inactive.
`Cn1c(SCc2nc(-c3ccc(Cl)cc3)no2)nnc1-c1cccs1` gave Tau FP inhib inactive, NPSR antag inactive, Tau ThT inhib inconclusive, Tau fluor counter inactive, PNC assembly inh -110.7 and KDM4E inh inactive.
Screening Cc1ccc(NS(=O)(=O)c2ccc3[nH]c4c(c3c2)CCCCCC4)cc1 returned Tau FP inhib inconclusive, Tau ThT inhib inactive and Tau fluor counter 11µM[quencher].
For O=C(NCc1ccccc1C(F)(F)F)C12CN(Cc3ccccc3)CC1C(c1ccc([N+](=O)[O-])cc1)=NO2 (centres undefined) the results were Tau FP inhib inactive, NPSR antag inactive, Tau ThT inhib inactive, Tau fluor counter inactive, PNC assembly inh -119 and KDM4E inh inactive.
Screening COc1ccc(-c2nc(SCC(=O)Nc3ccc4c(c3)OCCO4)c(-c3ccc(F)cc3)[nH]2)cc1OC returned Tau FP inhib inactive, Tau ThT inhib inactive and Tau fluor counter 6.31µM[quencher].
For Cc1ccccc1C(=O)Nc1nc2c(s1)CC(C(C)(C)C)CC2 (centres undefined) the results were Tau FP inhib inactive, Tau ThT inhib inactive and Tau fluor counter inactive.
COc1cc(/C=N/NC(=O)c2cccc([N+](=O)[O-])c2)cc(OC)c1O was read as Tau FP inhib inactive, NPSR antag inactive, Tau ThT inhib inconclusive, Tau fluor counter inactive and KDM4E inh inactive.
For Cc1ccc(C)n1NC(=O)c1ccccc1 the results were Tau FP inhib inactive, NPSR antag inactive, Tau ThT inhib inactive, Tau fluor counter inactive, PNC assembly inh inactive and KDM4E inh inactive.
Screening CCCc1cc(C(=O)N/N=C/c2ccc(CC)s2)c2ccccc2n1 returned Tau FP inhib inactive, NPSR antag inconclusive, Tau ThT inhib inactive, Tau fluor counter inactive, PNC assembly inh inactive and KDM4E inh inactive.
